The values below come from PubChem BioAssay (NCI).

Compounds without any hit were thinned out: in the full panel of roughly 83,000, 20% have a hit.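 In brief: 96-well plates, 48 h treatment, single concentration, percent growth endpoint.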 A number with no mark means an inactive call. Calls of active or inactive are those of the source. The calls were made as follows: active = growth percent below 10; inactive = the rest.

Some test systems named below: HCT-15 colon; HT29 colon; SNB-19 CNS; U251 CNS; PC-3 prostate; SK-MEL-5 melanoma; UACC-62 melanoma; LOX IMVI melanoma; SK-MEL-28 melanoma; SK-MEL-2 melanoma; EKVX NSCLC; SN12C renal; UO-31 renal; TK-10 renal; ACHN renal; CAKI-1 renal; A498 renal; CCRF-CEM leukemia; MOLT-4 leukemia; SNB-75 CNS.
Common to all, as to assay: NCI-60 one-dose screen, 48 h (100 = growth as untreated, 0 = no growth, -100 = all killed)
Holding throughout (details): 10 µM unless noted

Turning to `COc1cc2nnn3c4ncccc4c(N=O)c3c2cc1OC`, the growth is 83.4% with HCT-15 colon; 57.5% with HT29 colon; 102% with SNB-19 CNS; 45.1% in the test with U251 CNS; 74.8% in the test on PC-3 prostate; 113% in the test with SK-MEL-5 melanoma. For the same molecule, the growth with UACC-62 melanoma is 86.3%; in the test with LOX IMVI melanoma, 58.9%; in the test with SK-MEL-28 melanoma, 81.4%; with SK-MEL-2 melanoma it was 101%; with EKVX NSCLC it was 106%; in the test with SN12C renal, 81.4%. Besides, the growth was -6.2% (active) in the test with UO-31 renal; 98.8% with TK-10 renal; -2.46% (active) with ACHN renal; 74.9% in the test with CAKI-1 renal; 174% with A498 renal; -13.4% (active) in the test on CCRF-CEM leukemia. Also, in the test with MOLT-4 leukemia, the growth was -14.9% (active).
For `COc1ccc(Cl)cc1NC(=O)c1c(NC(=O)C(F)(F)C(F)(F)F)sc2c1CCCCC2`, the growth was 14.9% with HCT-15 colon; 3.87% (active) in the test with HT29 colon; 14.5% with SNB-19 CNS; 7.27% (active) with U251 CNS; 5.18% (active) in the test with PC-3 prostate; -58.3% (active) in the test with SK-MEL-5 melanoma. The growth in the test on UACC-62 melanoma is 6.99% (active); in the test on LOX IMVI melanoma, 17.6%; in the test on SK-MEL-28 melanoma, 23.3%; with SK-MEL-2 melanoma it was -30% (active); with EKVX NSCLC, -5.45% (active); in the test on SN12C renal it was 5.95% (active). Further, the growth with UO-31 renal was 1.55% (active); in the test on TK-10 renal it was 10.7%; in the test with ACHN renal, 1.54% (active); with CAKI-1 renal it was -13.6% (active); with A498 renal it was -45.1% (active); with MOLT-4 leukemia, 8.91% (active).
`Cc1c([N+](=O)[O-])cc(C(C)(C)C)cc1[N+](=O)[O-]`: the growth is 105% in the test with HCT-15 colon; 87.2% in the test on HT29 colon; 102% with SNB-19 CNS; 95.4% in the test with U251 CNS; 95.3% with PC-3 prostate; 99.7% in the test on SK-MEL-5 melanoma. The growth in the test on UACC-62 melanoma was 103%; in the test with LOX IMVI melanoma it was 97.2%; with SK-MEL-28 melanoma, 99.2%; with SK-MEL-2 melanoma, 71.5%; in the test with EKVX NSCLC it was 98.6%; in the test with SN12C renal, 99.7%. Further, the growth in the test on UO-31 renal was 98.7%; with TK-10 renal, 102%; in the test on ACHN renal it was 104%; with CAKI-1 renal, 98%; with A498 renal, 93.8%; with CCRF-CEM leukemia it was 106%. Besides, in the test on MOLT-4 leukemia, the growth is 95.9%.
As for `COc1ccc(/C=C2\COc3ccc(-c4ccccc4)cc3C2=O)cc1O`, the growth with HCT-15 colon was 19.6%; in the test on HT29 colon, 25.8%; in the test on SNB-19 CNS it was 71.8%; in the test with U251 CNS it was 5.71% (active); in the test on PC-3 prostate it was 27.8%; with SK-MEL-5 melanoma, 32.3%. The growth in the test with UACC-62 melanoma is 41%; in the test with LOX IMVI melanoma, -13.5% (active); with SK-MEL-28 melanoma, 46.7%; in the test with SK-MEL-2 melanoma, -29.6% (active); in the test with EKVX NSCLC, 105%; in the test with SN12C renal, 30.8%. Further, the growth is 40.6% in the test with UO-31 renal; 67.7% with TK-10 renal; 47.3% with ACHN renal; 126% in the test with CAKI-1 renal; 55.6% in the test on A498 renal; -30.6% (active) in the test on CCRF-CEM leukemia. In addition, the growth with MOLT-4 leukemia is -18.2% (active).
On to `COC(=O)C1NC(=S)N(c2ccc(Cl)cc2)C1/C=C/c1ccccc1` (stereo unspecified), for which the growth is 99.4% in the test with HCT-15 colon; 104% in the test on HT29 colon; 103% in the test on SNB-19 CNS; 97.5% in the test with U251 CNS; 86.2% in the test on PC-3 prostate; 102% in the test on SK-MEL-5 melanoma. Besides, the growth is 89.3% in the test with UACC-62 melanoma; 78.5% in the test on LOX IMVI melanoma; 118% in the test on SK-MEL-28 melanoma; 102% in the test with SK-MEL-2 melanoma; 92.4% with EKVX NSCLC; 99.3% with SN12C renal. In addition, the growth with UO-31 renal was 86.8%; with TK-10 renal, 105%; in the test on CAKI-1 renal it was 91.3%; in the test with CCRF-CEM leukemia, 100%; in the test with MOLT-4 leukemia it was 103%.
As for `Cc1cc(C(=O)Nc2ncnc3nc[nH]c23)no1`, the growth was 102% in the test on HCT-15 colon; 103% with HT29 colon; 96.6% in the test with SNB-19 CNS; 105% in the test with U251 CNS; 97% with PC-3 prostate; 101% with SK-MEL-5 melanoma. The growth is 97% in the test on UACC-62 melanoma; 99.4% with LOX IMVI melanoma; 106% in the test on SK-MEL-28 melanoma; 131% in the test on SK-MEL-2 melanoma; 103% in the test with EKVX NSCLC; 93.8% with SN12C renal. The growth in the test on UO-31 renal is 80.5%; in the test with TK-10 renal, 118%; with ACHN renal it was 99.8%; with A498 renal it was 110%; in the test on CCRF-CEM leukemia it was 86.4%; in the test with MOLT-4 leukemia, 91.7%.
With `C[C@@H]1CN(Cc2ccc(/C=C/c3n[nH]c4ccc5nc(-c6cn[nH]c6C(F)(F)F)c6c(c5c34)CCCC6)cc2)C[C@H](C)O1`, the growth was 7.35% (active) with HCT-15 colon; -4.9% (active) in the test with SNB-75 CNS; 57.1% in the test on SNB-19 CNS; 46.1% in the test with U251 CNS; 22.7% with PC-3 prostate; 40.3% in the test on SK-MEL-5 melanoma. In addition, the growth in the test with UACC-62 melanoma is 44.3%; in the test on LOX IMVI melanoma, 8.23% (active); with SK-MEL-28 melanoma, 40.6%; in the test with SK-MEL-2 melanoma it was 57.6%; in the test on EKVX NSCLC, 32.4%; in the test on SN12C renal, 12.6%. The growth in the test with UO-31 renal was 4.93% (active); with TK-10 renal, 32.5%; with ACHN renal, 10.8%; in the test on CAKI-1 renal, 1.97% (active); in the test with A498 renal it was 3.16% (active); in the test with CCRF-CEM leukemia, 15.4%.
As for `COc1cc2oc(-c3cccc(C(=O)Nc4ccc(Cl)cc4)c3)cc(=O)c2c(OC)c1OC`, the growth with HCT-15 colon is 17%; with HT29 colon it was 4.57% (active); in the test on SNB-19 CNS, 52.7%; in the test with U251 CNS, 37.4%; in the test with PC-3 prostate, 27.1%; in the test with SK-MEL-5 melanoma it was -60.1% (active). In addition, the growth in the test with UACC-62 melanoma was -9.87% (active); in the test with LOX IMVI melanoma, 2.16% (active); with SK-MEL-28 melanoma, -9.19% (active); in the test with SK-MEL-2 melanoma, 31.4%; with EKVX NSCLC it was 48.2%; with SN12C renal, 33.2%. Also, the growth in the test with UO-31 renal was 23.2%; with TK-10 renal, 38.6%; in the test with ACHN renal it was 33.2%; in the test on CAKI-1 renal, 8.22% (active); in the test with CCRF-CEM leukemia, 28.5%; in the test on MOLT-4 leukemia, 36.1%.
Take `NC(=O)c1cccc(-c2cc(C(N)=O)ccc2Cl)c1`: the growth with HCT-15 colon was 33.8%; in the test with HT29 colon, 8.86% (active); in the test with SNB-19 CNS, 41.6%; with U251 CNS, 19.1%; in the test on PC-3 prostate, 29.6%; in the test on SK-MEL-5 melanoma, 14.9%. Moreover, the growth was 35.7% in the test on UACC-62 melanoma; 42.1% in the test on LOX IMVI melanoma; 58.8% in the test on SK-MEL-28 melanoma; 35.7% in the test with EKVX NSCLC; 50% with SN12C renal; 45.7% in the test with UO-31 renal. Besides, the growth in the test with TK-10 renal is 51.2%; in the test with ACHN renal, 36.3%; in the test with CAKI-1 renal, 31.8%; in the test on A498 renal it was -5.64% (active); in the test with CCRF-CEM leukemia, 7.74% (active); in the test with MOLT-4 leukemia, 26.9%.
Consider `COc1ccccc1-c1c(-c2ccc(Cl)cc2)c2cc3c(cc2[nH]c1=O)OCCO3`, for which the growth with HCT-15 colon was 73.5%; in the test on HT29 colon it was 69.6%; with SNB-19 CNS, 94.9%; with U251 CNS it was 75.3%; in the test with PC-3 prostate, 41.5%; with SK-MEL-5 melanoma, 63.8%. For the same molecule, the growth in the test on UACC-62 melanoma is 71%; in the test with LOX IMVI melanoma, 73.9%; in the test on SK-MEL-28 melanoma, 90.4%; with SK-MEL-2 melanoma, 80.5%; with EKVX NSCLC, 53.6%; with SN12C renal, 85.4%. In addition, the growth in the test with UO-31 renal is 61.9%; in the test on TK-10 renal, 86%; with ACHN renal, 70.5%; with CAKI-1 renal, 54.9%; in the test with A498 renal it was 86.8%; with CCRF-CEM leukemia it was 41.7%. For the same molecule, in the test on MOLT-4 leukemia, the growth is 3.15% (active).
Regarding `CCCCCCc1nc2nc(Cl)c(Cl)nc2[nH]1`, the growth in the test with HCT-15 colon was 57.2%; with HT29 colon, 77.3%; in the test on SNB-19 CNS, 65.6%; with U251 CNS, 49%; in the test with PC-3 prostate, 47.9%; in the test with SK-MEL-5 melanoma, 16.2%. Further, the growth in the test on UACC-62 melanoma was 38.4%; with LOX IMVI melanoma it was 53.7%; with SK-MEL-28 melanoma, 65.1%; in the test with SK-MEL-2 melanoma it was 63.4%; in the test on EKVX NSCLC, 52.6%; with SN12C renal, 60.8%. Also, the growth is 52.6% with UO-31 renal; 76.9% with TK-10 renal; 67.4% in the test on ACHN renal; 39.1% in the test on CAKI-1 renal; 47.8% in the test on CCRF-CEM leukemia; 49% in the test with MOLT-4 leukemia.
